Screens from PubChem BioAssay.
In the library only some 1.3% were active in any assay of this set; here they are far more common.
gsp agonist = qHTS for Agonist of gsp, the Etiologic Mutation Responsible for Fibrous Dysplasia/McCune-Albright Syndrome: qHTS; gsp mutant cells, cAMP HTRF, 30 min; Potency, µM (top dose mostly 76.9 µM), for inactives: at the top dose activation (cAMP increase), actives largely listed as activators; 0.13% of 340,000 active; active means well fitted activation curve with a large enough effect; inconclusive means small, poorly fitted or top-dose-only effect, or another doubt; inactive means no such curve, though single readings can be large or run the other way; cell line not stated here;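 further: phosphodiesterase inhibitor Ro 20-1724 added with compounds to block cAMP breakdown; potency means the concentration at half of the fitted maximal effect; nearly all actives have a fitted effect of over 60% in size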
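Cells stably selected in G418 were plated at 2000/well, grown 16-24 hr, then given compounds in DMSO with the PDE inhibitor […] (300 uM solution added) for 30 min at 37C; cAMP was read by HTRF.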
pAkt inh = HTS Assay for Inhibitors of Akt Phophorylation: Primary Screen; Neuro2A IGF-stimulated pAkt S473 HTRF, 20 min; hits give low values; activity change, % for hits at 50 µM; 0.32% of 360,000 active; AID 651550, 2012; in the data active means activity change below about -80%; inconclusive means mostly about -51% to -80%; further: on the % scale 0 is the no-effect control and ±100 the full control effect
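Neuro2A cells in DMEM with 0.5% FBS, overnight at 37 deg C, given compound at single 50 µM final, then IGF (6 nM final) for 20 min at 37 deg C. Lysed; phospho-Akt Ser473 by HTRF after 24 h, 665/615 ratio.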
RXFP1 antagonist = qHTS Assay for Antagonists of the Relaxin Receptor RXFP1; Relaxin receptor 1 (Homo sapiens), Q9HBX9; 0.59% of 350,000 active; HEK293-RXFP1, relaxin-stimulated cAMP HTRF, 30 min; hits give low values; activity change, negative = inhibition, % at 57.5 µM;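 active means activity change of -60% or lower, but not beyond a set lower limit; inconclusive means change between -60% and -40%, or beyond the set limit; inactive means change above -40%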; further: on the % scale 0 is the no-effect control and ±100 the full control effect
Target sequence (Q9HBX9 whole entry, looked up): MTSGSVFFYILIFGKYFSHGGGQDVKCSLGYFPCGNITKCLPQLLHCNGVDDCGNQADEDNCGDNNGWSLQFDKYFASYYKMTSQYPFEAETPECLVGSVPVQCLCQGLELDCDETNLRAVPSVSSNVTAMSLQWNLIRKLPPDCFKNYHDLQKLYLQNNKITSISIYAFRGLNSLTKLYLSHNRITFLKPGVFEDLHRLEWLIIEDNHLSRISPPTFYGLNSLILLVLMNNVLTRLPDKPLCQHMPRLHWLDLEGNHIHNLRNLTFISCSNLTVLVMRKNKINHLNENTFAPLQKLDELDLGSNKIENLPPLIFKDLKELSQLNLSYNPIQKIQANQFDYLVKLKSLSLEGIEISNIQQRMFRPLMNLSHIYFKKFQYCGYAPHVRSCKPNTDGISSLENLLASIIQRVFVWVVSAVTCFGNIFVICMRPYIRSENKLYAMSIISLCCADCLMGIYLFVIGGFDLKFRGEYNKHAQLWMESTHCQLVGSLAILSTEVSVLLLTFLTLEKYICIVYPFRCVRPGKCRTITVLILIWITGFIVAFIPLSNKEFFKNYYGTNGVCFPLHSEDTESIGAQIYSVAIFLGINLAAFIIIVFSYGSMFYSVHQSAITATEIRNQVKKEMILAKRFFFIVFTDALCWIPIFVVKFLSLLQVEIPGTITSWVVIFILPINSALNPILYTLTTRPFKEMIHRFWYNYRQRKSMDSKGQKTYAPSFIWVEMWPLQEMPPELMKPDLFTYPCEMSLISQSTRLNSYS
RXFP1 ag = qHTS Assay for Agonists of the Relaxin Receptor RXFP1 | HEK293T-RXFP1 cAMP TR-FRET, 30 min; response scale: percent of porcine relaxin response, buffer zero | Potency, µM (series often up to 57.5 µM), inactives show at the highest dose activation, usual class: activators | 0.3% of 370,000 active | AID 2676, 2010; active means well fitted activation curve with a large enough effect; inconclusive means small, poorly fitted or top-dose-only effect; further: potency means the concentration at half of the fitted maximal effect; on the % scale 0 is the no-effect control and ±100 the full control effect; nearly all actives have a fitted effect of over 60% in size
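cAMP rise read by TR-FRET after 30 min, 37C compound exposure (up to 58 uM) in RXFP1-transfected HEK293 cells with Ro 20174 present. EC50 from Hill-equation fits, with 29 nM porcine relaxin as 100% and buffer as basal.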
gsp antagonist = qHTS for Antagonists of gsp, the Etiologic Mutation Responsible for Fibrous Dysplasia/McCune-Albright Syndrome: qHTS; gsp-mutant cells, cAMP HTRF, 30 min; Potency, µM (titrated, usually from 76.9 µM), without a hit: at the top dose activity change, negative = inhibition, most hits filed as inhibitors; 0.4% of 340,000 active; AID 624288, 2012; calls by dose curve; cell line not stated here;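 further: intracellular cAMP measured with PDE inhibitor Ro 20-1724 present during compound exposure; potency means the concentration at half of the fitted maximal effect; on the % scale 0 is the no-effect control and ±100 the full control effect; nearly all actives have a fitted effect of over 65% in size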
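Cells, 2000/well, grown 16–24 h in DMEM 10% FBS with 0.5 mg/ml G418, then compounds plus […] (300 uM addition stock), 30 min at 37C. cAMP read by HTRF (cAMP-d2 and anti-cAMP antibody-K in lysis buffer) after 30 min RT.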
TSHR antag = Antagonists of the Thyroid Stimulating Hormone Receptor: HTS campaign; 0.2% of 330,000 active; Thyrotropin receptor (Homo sapiens), P16473; activity change, negative = inhibition, % at 11.5 µM; TSHR-expressing cells, TSH-stimulated cAMP HTRF, 2 h; hits give low values;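 active means activity change below a set negative limit, meaning inhibition stronger than a set level, cut at about -70% in these data; inconclusive means activity change between two set negative limits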; further: on the % scale 0 is the no-effect control and ±100 the full control effect
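Cell-based HTRF cAMP assay; TSHR cells + compound, TSH EC80 (4nM final), 2 h, 37 deg C. Lysis with anti-cAMP cryptate and cAMP-d2, 30 min RT, read 665/620 nm.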
Starred values were filed as active, the others as inactive; i = inactive; u = inconclusive; x = not tested or not shown; [ ] = another dose, or the depositor's remark.

SMILES	gsp agonist	pAkt inh	RXFP1 antagonist	RXFP1 ag	gsp antagonist	TSHR antag
O=C(COc1c(Br)cc(Br)c2cccnc12)N1CCCCC1	6.3µM*	i	8	u	-4%	9
Cc1ccc(S(=O)(=O)/N=C2/NC(=O)/C(=C\c3cc(Br)cc(Br)c3O)S2)cc1	u	i	-3	19%	-15%	-100*
CC1=C(C)N(C)[C@H](c2ccccc2Br)[C@H](O)C1=O	x	i	x	x	8%	x
COc1ccc(-c2csc(N3CCN(C(=O)c4ccccc4)CC3)n2)cc1	-32%	i	-24	0%	35µM*	-17
CCN(CC(=O)NCc1cccs1)C(=O)/C=C/c1ccc(Cl)c(Cl)c1	2%	i	-15	1%	-3%	-8
Cc1ccc(S(=O)(=O)CC(O)CN2CCCC2=O)cc1 (stereo unspecified)	-60%	-117%*	0	1%	12%	5
CCOc1ccc(NC(=O)Cn2c(=O)n(Cc3ccc4c(c3)OCO4)c(=O)c3ccc(C(=O)NC4CCCCC4)cc32)cc1	x	x	x	3%	x	x
O=C(O)CC1S/C(=N/N=C2CCCCC2)N(c2ccccc2)C1=O (stereo unspecified)	6%	i	x	-6%	10%	1
O=C(C1CCC(CNS(=O)(=O)c2cccs2)CC1)N1CCN(c2ccc(F)cc2)CC1 (stereo unspecified)	22%	i	-8	-3%	35µM*	-9
CSc1ncc(Cl)c(C(=O)Nc2nnc(SC)s2)n1	u	i	11	0%	6%	-3
COc1ccc(Cc2nnc(NC(=O)c3ccccc3F)s2)cc1	18%[15.4 µM]	i	1	0%	-14%	-2
O=C(c1ccc(S(=O)(=O)Nc2cccc(C(F)(F)F)c2)cc1)N1CCC1	10µM*	i	21	u	-6%	23
C=C(CN(C)C)C(=O)c1cc(C)ccc1C	u	i	-109*	x	u	x
CCOC(=O)C1(Cc2cccc(OC)c2)CCN(Cc2cccc3c2OCO3)CC1	2%[15.4 µM]	i	-95*	1%	-6%	3
O=C(C1CCC(Cn2c(=O)c3sccc3n(Cc3ccc(F)cc3)c2=O)CC1)N1CCOCC1 (stereo unspecified)	x	x	-8	1%	x	x
O=C1c2[nH]nc(-c3ccccc3O)c2C(c2ccc(Cl)cc2)N1Cc1ccco1 (stereo unspecified)	x	x	-111*	0%	x	x
CCOC(=O)C1=C(C)N(C)C(C)=C(C(=O)OCC)C1c1ccc(Cl)cc1	-3%[15.4 µM]	i	-61*	1%	5%	-9
Cc1ccc2c(c1)c1c(n2CC(O)CNC2CCCC2)CCCC1 (stereo unspecified)	4%	i	-82*	0%	-6%	-5
CCCc1cc(=O)[nH]c2nnc(SCC(=O)Nc3cccc(NC(C)=O)c3)n12	7%	i	-1	-3%	9%	23
Cc1cccc(C)c1NS(=O)(=O)c1ccc(NC(=O)c2ccc(Cl)c([N+](=O)[O-])c2)cc1	u	i	-17	2%	25µM*	-29
Oc1ccc(N2CCN(c3ncnc4sc(-c5ccccc5)cc34)CC2)cc1	2%[15.4 µM]	i	-34	-2%	-32%	-16
COc1ccc(/C=C/C(=O)c2ccc([N+](=O)[O-])o2)cc1OC	x	i	x	3%	-7%	-26
CC(C)c1ccc(C2NC(C(=O)O)CS2)cc1 (stereo unspecified)	u	-105%*	-16	0%	17%	-4
CC(=O)N1c2ccccc2C(C)(c2ccc(C)cc2)CC1(C)C (stereo unspecified)	x	x	x	1%	x	x
CCOC(=O)C(/C=N/c1cc(C)nn1-c1ccccc1)=C(\C)O	u	-110%*	-7	2%	11%	-11
SMILES	gsp agonist	pAkt inh	RXFP1 antagonist	RXFP1 ag	gsp antagonist	TSHR antag
CCOC(=O)C(=O)/C(C#N)=C/Nc1ccccc1	-8%	i	-1	0%	-8%	3
Cc1ccc(CS(=O)(=O)c2ncc(Cl)c(C(=O)Nc3nc4ccc(C)cc4s3)n2)cc1	x	x	x	2%	x	x
CC(C)OCc1ccc(C(=O)N2CCN(CC(=O)N3CCCC3)CC2)cc1	-6%[15.4 µM]	i	-5	x	12%	x
COc1ccc(NC(=O)Cn2nnc(-c3ccccc3NC(=O)C3CC3)n2)cc1	4%	i	-1	-1%	-6%	-7
OC1(c2ccc(F)cc2)CCN(Cc2cccnc2)CC1	-3%[15.4 µM]	i	3	0%	4%	17
CCCCOC(=O)CSC1=C(C#N)C(c2ccccc2OCC)C(C#N)C(=O)N1 (stereo unspecified)	29%	x	41	2%	32µM*	24
O=C(O)CCCNc1cc(N2CCC3(CC2)OCCO3)c2noc3c2c1C(=O)c1ccccc1-3	x	x	x	-5%	x	-31
CC(C)OCCCNc1nc(-c2ccccc2)nc2ccccc12	10%	i	-21	2%	u	6
COc1cc(C(=O)NCc2ccccc2)ccc1OC(F)F	-9%	i	5	-1%	-1%	19
O=C1N/C(=N/NC(=O)c2cccc3ccccc23)S/C1=C\c1ccccc1OCc1ccccc1	u	i	u	3%	28µM*	19
CCN(Cc1ccccc1)S(=O)(=O)c1ccc2c(c1)NC(=O)CC(=O)N2	10%	i	0	1%	-2%	-4
Oc1c(C=NCc2ccncc2)sc2ccccc12	8%	-103%*	7	0%	-13%	-2
O=C(O)c1ccc2nc(-c3ccco3)c(-c3ccco3)nc2c1	3.5µM*	i	u	13%	-22%	-11
CCOc1cc(/C=N\NC(=O)OC(C)(C)C)ccc1OC(=O)c1ccco1	11%[15.4 µM]	i	-22	-1%	-9%	23
CCCOC(=O)c1ccc(NC(=O)C2CCCO2)cc1 (stereo unspecified)	u	-119%*	12	2%	16%	2
O=C1c2ccccc2C(=O)C1c1nccc2ccccc12	-26%	i	-7	4%	-4%	-3
O=C(CSc1nc(-c2ccc(Cl)cc2)[nH]c(=O)n1)Nc1cccc(Cl)c1	6%[15.4 µM]	i	-70*	0%	-13%	-29
C=Cc1ccc2c(c1)N(C)C(=C)S2	-11%	i	-119*	1%	11%	1
CC(C)(C)NC(=O)NC(=O)COC(=O)c1cccc(OC(F)F)c1	-25%	i	1	-4%	5%	14
Cc1ccc2cc(CN(C(=O)c3ccco3)c3ccccc3)c(=O)[nH]c2c1	1%	i	-19	6%	11%	0
